This is an account of results in PubChem BioAssay (NCI).

Compounds without any hit were thinned out: in the full panel of roughly 83,000, 20% have a hit.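 How to read the values: 0–100, growth inhibition (40 = 60% inhibited); 0, no net growth; -100 to 0, cell death (-40 = 40% of starting cells died; -100 = all dead).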 Unmarked numbers belong to inactive results. Calls of active or inactive are those of the source. How the source made its calls: active means growth percent below 10; inactive means the rest.

What all share (assay): NCI-60 one-dose screen, 48 h (100 = growth as untreated, 0 = no growth, -100 = all killed)
Common to all, as to settings: 10 µM unless noted

Test [1] has as its system EKVX NSCLC.
The test system of test [2] is SN12C renal.
Test [3] has as its system UO-31 renal.
Test [4] relates to ACHN renal.
The subject of test [5] is CAKI-1 renal.
For test [6], the system named is A498 renal.
Test [7] deals with CCRF-CEM leukemia.
In test [8] the test system is MOLT-4 leukemia.
Test [9] has as its system SR leukemia.
Test [10] has as its system RPMI-8226 leukemia.
For test [11], the system named is OVCAR-8 ovarian.
Test [12] concerns OVCAR-5 ovarian.
The test system of test [13] is OVCAR-4 ovarian.
Test [14] deals with SK-OV-3 ovarian.
Test [15] has as its system IGROV1 ovarian.
For test [16], the system named is OVCAR-3 ovarian.
The test system of test [17] is HS 578T breast.
Test [18] relates to NCI/ADR-RES ovarian.
The test system of test [19] is T-47D breast.

As for `Oc1c(Cl)cc(Cl)c2ccc(CN3CCCCC3)nc12`, the growth is 30.6% in [1]; 42.9% in test [2]; 35.7% in test [3]; 29.4% in test [4]; 36.2% in test [5]; 49.9% in test [6]. The growth was 18.6% in [7]; 26.1% in test [8]; 18.8% in [9]; 38.1% in test [10]; 23% in test [11]; 55.7% in test [12]. Further, the growth in test [13] is 33.3%; in [14], 62.1%; in test [15], 33.9%; in test [16], 27.6%; in test [17] it was 66.5%; in test [18] it was 19.3%. Besides, the growth in test [19] was 48.1%.

`COc1cc2nc(-c3ccc(C)cc3)cc(OCCCNCC3CCCO3)c2cc1OC` (centres undefined): the growth in [1] was 73.4%; in test [2], 57.3%; in test [3] it was 72%; in [4], 65.7%; in test [5] it was 24.6%; in test [6] it was 46.9%. Further, the growth in [7] was 73.4%; in test [8], 71.9%; in [9], 41.1%; in test [10], 24.1%; in [11] it was 46.8%; in test [12], 56.7%. Besides, the growth in test [13] was 89.8%; in [14], 113%; in test [15], 49.1%; in [17], 84.3%; in test [19], 66%.

Regarding `Clc1ccc2oc3c(NCCCN4CCOCC4)c4ccccc4nc3c2c1`, the growth in [1] was 37.9%; in test [2], 19.6%; in test [3], 24.2%; in [4], 13.4%; in [5], 12.8%; in test [6], -2.14% (active). The growth in [7] is 27.6%; in [8], 4.08% (active); in test [9], 1.91% (active); in test [10] it was 11.4%; in test [11], 23.3%; in test [12], 30%. The growth was 36.9% in [13]; 57.8% in test [14]; 16.9% in test [15]; 64.5% in test [16]; 37.8% in test [17]; 29.2% in test [18]. For the same compound, the growth in [19] is 51.7%.

For `O=C(CN1CCOCC1)NNc1ncnc2ccccc12`, the growth in test [1] was 85.7%; in [2], 89.4%; in [3], 71.5%; in test [4], -91% (active); in [5], 93.9%; in [6] it was 111%. Further, the growth in [7] was 13.8%; in test [8], 74.6%; in [9] it was 68.3%; in [10], 90.9%; in test [11], 102%; in [12] it was 69.3%. Besides, the growth in test [13] was 96.1%; in test [14], 107%; in test [15] it was 79.3%; in test [16] it was 64.7%; in test [17] it was 89.5%; in test [18], 104%. In addition, the growth in [19] was 41.6%.

Turning to `N#Cc1nc(-c2ccccc2)oc1S(N)(=O)=O`, the growth in [1] is 97.5%; in test [2] it was 49.6%; in [3] it was 72.3%; in [4], 73%; in test [5], 63.1%; in test [6], 83.1%. For the same compound, the growth in [7] was 14.6%; in [8], 41.4%; in test [9], 3.32% (active); in test [10], 46.2%; in test [11], 79.1%; in test [12], 74.1%. In addition, the growth in test [13] is 84.2%; in test [14], 135%; in [15], 49.2%; in test [16] it was 77.4%; in test [17], 95%; in test [18], 82.7%. Besides, the growth in [19] is 64.1%.

`C#C[C@]1(O)CC[C@H]2[C@@H]3CC=C4c5sc(-c6ccc(F)cn6)nc5CC[C@]4(C)[C@H]3CC[C@@]21C`: the growth was 25.4% in [1]; 58.7% in [2]; 52.7% in test [3]; 47.2% in test [4]; 20.6% in test [5]; -24.7% (active) in test [6]. Moreover, the growth in test [7] was 8.87% (active); in test [8], -7.92% (active); in test [9], -2.25% (active); in test [10] it was -26% (active); in [11], 42.8%; in test [12], 59.9%. The growth in test [13] was 57.8%; in test [14], 21.2%; in [15] it was 49.8%; in [16], 56.2%; in [17] it was -16.2% (active); in [18] it was 44.8%. In addition, the growth in [19] is 39.9%.

For `NC(=O)c1cc(-c2ccc3ncnc(N4CCc5cc(F)c(Cl)cc54)c3c2)cnc1N`, the growth was 13.6% in test [1]; 23.4% in [2]; 22.3% in [3]; 23.1% in [4]; 19.9% in test [5]; -68.3% (active) in [6]. In addition, the growth was 21% in test [7]; -11.8% (active) in test [8]; 18.5% in test [9]; -8.02% (active) in test [10]; 32.8% in [11]; 36.5% in [12]. The growth is 10.4% in test [13]; 35.9% in [14]; -41.2% (active) in test [15]; -7.69% (active) in test [17]; 60.2% in test [18]; 0.0054% (active) in test [19].

For the compound `O=C1Nc2cc(Cl)ccc2/C1=C\c1ccc(OCc2ccc(Br)cc2F)cc1`, the growth in [1] is -18.9% (active); in test [2], -70.1% (active); in test [3], -68.7% (active); in test [4] it was -83% (active); in [5] it was -77.1% (active); in test [6], -75.8% (active). Moreover, the growth in [7] is 12.9%; in test [8], 22.7%; in [9], 27.4%; in test [10], -24.3% (active); in test [11], -36.7% (active); in test [12], 6.67% (active). The growth in [13] is -54.3% (active); in [14], -36.9% (active); in test [15], -88.8% (active); in [16] it was -64.7% (active); in [17] it was -26.1% (active); in [18], -0.106% (active). Further, the growth in test [19] was -23.9% (active).
